# Data published in PubChem BioAssay AID743398 (Broad Institute, 2014).
# About 3,600 (1.2%) of roughly 300,000 compounds were called active. Cut-off read from the data, not from the text of the source: active = activation above about 30% (passing the limit was not always enough); inconclusive = no clear call, values can overlap the other calls. Many of the other results were omitted from the sample, so actives are more common in it than they were.
# Experiment: activation of beta-catenin signaling reporter – cell-based, plate reader, single point, primary screen (AID 743398);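 note: 0% = neutral control wells and 100% = positive control wells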
# Details: Wnt/beta-catenin reporter cell assay, activator, at 9.35 µM, stronger effect = higher value
row,Compound,activation
1,CC(Cc1ccccc1)NCCC(c1ccccc1)c1ccccc1 (stereo not given),42% (active)
2,CC(Cc1ccccc1)NC=O (stereo not given),-1.03% (inactive)
3,CC(=O)NC(=O)NC(C)Cc1ccccc1 (stereo not given),-4.37% (inactive)
4,COc1cc(OC)cc(C(=O)NCCN2CCC3(CC2)C(=O)NCN3c2ccccc2)c1,3.07% (inactive)
5,Brc1ccc2c(c1)CNCc1cnnn1-2,-2.63% (inactive)
